Results on 1 molecule are retold here after ChEMBL document CHEMBL1961873, “Compounds: GSK PKIS; Assays: Nanosyn kinase panel” (2012).

Broadly, the inhibition is the relative decrease from the control value, in per cent.

In test [1] the target is Sphingosine kinase 1 (Homo sapiens) (UniProt Q9NYA1). Conditions: at 1 µM.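 Note: mean SPHK1 inhibition value reported from the GSK PKIS kinase panel screen.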
Test [2] deals with T1, Sphingosine kinase 2 (Homo sapiens) (UniProt Q9NRA0).
T1 sequence (whole entry): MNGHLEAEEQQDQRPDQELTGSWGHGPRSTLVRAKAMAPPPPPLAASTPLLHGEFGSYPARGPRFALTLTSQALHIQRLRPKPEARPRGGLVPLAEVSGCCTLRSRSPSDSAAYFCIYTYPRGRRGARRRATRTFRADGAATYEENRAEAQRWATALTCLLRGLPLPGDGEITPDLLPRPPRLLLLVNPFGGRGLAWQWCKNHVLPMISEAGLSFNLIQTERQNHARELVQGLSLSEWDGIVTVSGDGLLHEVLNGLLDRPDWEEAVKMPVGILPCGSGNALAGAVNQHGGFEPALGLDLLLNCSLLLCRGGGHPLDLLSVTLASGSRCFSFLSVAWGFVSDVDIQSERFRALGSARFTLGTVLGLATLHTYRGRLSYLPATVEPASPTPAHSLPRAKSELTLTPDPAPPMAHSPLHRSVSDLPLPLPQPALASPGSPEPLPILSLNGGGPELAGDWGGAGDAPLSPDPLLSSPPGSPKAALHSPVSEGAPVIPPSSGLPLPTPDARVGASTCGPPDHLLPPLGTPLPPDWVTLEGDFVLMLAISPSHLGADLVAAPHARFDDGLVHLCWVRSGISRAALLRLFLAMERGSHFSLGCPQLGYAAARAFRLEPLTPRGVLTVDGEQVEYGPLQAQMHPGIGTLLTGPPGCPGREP
The settings on record: at 0.1 µM.

Test [3] concerns the target T1, Sphingosine kinase 2 (Homo sapiens). The settings on record: at 1 µM.
Test [4] has as its target Casein kinase II subunit alpha (Homo sapiens) (UniProt P68400). Conditions: at 0.1 µM.
For test [5] the target is unchanged. The settings on record: at 1 µM.
For test [6], the target named is T2, Inhibitor of nuclear factor kappa-B kinase subunit alpha (Homo sapiens) (UniProt O15111).
T2 sequence (whole entry): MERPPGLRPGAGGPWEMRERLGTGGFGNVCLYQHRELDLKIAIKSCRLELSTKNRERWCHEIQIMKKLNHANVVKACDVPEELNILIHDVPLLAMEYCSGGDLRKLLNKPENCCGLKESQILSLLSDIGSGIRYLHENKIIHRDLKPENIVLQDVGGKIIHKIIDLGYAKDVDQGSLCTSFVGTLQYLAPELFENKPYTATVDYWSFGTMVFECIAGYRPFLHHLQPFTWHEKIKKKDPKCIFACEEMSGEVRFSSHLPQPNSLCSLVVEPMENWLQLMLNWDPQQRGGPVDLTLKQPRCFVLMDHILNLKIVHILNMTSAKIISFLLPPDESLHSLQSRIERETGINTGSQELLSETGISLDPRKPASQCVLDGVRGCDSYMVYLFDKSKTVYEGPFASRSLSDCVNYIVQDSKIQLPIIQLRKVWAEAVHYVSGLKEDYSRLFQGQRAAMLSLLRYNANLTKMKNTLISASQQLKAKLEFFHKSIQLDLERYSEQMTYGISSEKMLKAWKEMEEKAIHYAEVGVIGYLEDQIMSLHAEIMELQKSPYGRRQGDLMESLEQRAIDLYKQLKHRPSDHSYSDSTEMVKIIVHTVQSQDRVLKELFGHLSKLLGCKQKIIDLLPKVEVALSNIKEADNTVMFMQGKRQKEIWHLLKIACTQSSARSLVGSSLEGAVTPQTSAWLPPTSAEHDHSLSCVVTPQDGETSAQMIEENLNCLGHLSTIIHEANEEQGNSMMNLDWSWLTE
The settings on record: at 0.1 µM.

Test [7] concerns the target T2, Inhibitor of nuclear factor kappa-B kinase subunit alpha (Homo sapiens). The settings on record: at 1 µM.
Test [8] addresses T3, Inhibitor of nuclear factor kappa-B kinase subunit beta (Homo sapiens) (UniProt O14920).
T3 sequence (whole entry): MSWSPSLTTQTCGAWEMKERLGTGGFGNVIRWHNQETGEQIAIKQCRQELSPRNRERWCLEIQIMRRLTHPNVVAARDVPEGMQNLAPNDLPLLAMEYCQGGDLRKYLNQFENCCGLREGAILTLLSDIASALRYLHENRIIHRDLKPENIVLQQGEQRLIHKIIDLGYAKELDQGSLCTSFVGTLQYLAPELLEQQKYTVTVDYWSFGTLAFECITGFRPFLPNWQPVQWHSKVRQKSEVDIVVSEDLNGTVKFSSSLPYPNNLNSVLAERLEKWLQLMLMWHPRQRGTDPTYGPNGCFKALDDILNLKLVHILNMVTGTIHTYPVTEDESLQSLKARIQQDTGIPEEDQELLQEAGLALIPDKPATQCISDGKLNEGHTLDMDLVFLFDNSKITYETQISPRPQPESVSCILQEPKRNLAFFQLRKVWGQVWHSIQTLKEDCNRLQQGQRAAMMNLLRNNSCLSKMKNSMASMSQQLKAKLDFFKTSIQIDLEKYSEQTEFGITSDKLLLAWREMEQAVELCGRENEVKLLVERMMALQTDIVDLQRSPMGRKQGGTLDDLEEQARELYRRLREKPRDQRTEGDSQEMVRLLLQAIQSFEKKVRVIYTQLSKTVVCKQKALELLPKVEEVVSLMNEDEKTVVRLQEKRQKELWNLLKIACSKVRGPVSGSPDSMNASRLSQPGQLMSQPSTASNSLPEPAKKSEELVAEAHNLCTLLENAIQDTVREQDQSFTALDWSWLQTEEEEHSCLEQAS
The settings on record: at 0.1 µM.

Test [9] concerns the target T3, Inhibitor of nuclear factor kappa-B kinase subunit beta (Homo sapiens). The settings on record: at 1 µM.
For test [10], the target named is T4, Inhibitor of nuclear factor kappa-B kinase subunit epsilon (Homo sapiens) (UniProt Q14164).
T4 sequence (whole entry): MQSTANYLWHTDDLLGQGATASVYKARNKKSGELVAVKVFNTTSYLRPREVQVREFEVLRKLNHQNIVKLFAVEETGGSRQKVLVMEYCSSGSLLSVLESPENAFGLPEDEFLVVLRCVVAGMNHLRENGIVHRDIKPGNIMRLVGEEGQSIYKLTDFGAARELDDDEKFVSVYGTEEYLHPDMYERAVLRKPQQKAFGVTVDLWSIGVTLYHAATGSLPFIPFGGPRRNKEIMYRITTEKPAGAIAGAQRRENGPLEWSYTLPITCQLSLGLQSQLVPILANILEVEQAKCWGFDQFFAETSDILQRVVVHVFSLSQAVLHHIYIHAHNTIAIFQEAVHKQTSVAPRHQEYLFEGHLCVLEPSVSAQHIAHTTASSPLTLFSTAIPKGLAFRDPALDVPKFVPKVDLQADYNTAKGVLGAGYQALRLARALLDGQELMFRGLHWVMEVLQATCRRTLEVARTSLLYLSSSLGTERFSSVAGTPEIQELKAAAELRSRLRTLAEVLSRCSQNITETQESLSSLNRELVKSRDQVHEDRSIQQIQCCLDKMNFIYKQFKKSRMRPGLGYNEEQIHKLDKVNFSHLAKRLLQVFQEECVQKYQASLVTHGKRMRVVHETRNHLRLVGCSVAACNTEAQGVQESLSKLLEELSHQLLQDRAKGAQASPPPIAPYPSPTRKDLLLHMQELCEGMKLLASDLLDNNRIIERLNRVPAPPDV
The settings on record: at 0.1 µM.

Test [11] deals with T4, Inhibitor of nuclear factor kappa-B kinase subunit epsilon (Homo sapiens). The settings on record: at 1 µM.
Test [12] concerns the target T5, Serine/threonine-protein kinase Nek1 (Homo sapiens) (UniProt Q96PY6).
T5 sequence (whole entry): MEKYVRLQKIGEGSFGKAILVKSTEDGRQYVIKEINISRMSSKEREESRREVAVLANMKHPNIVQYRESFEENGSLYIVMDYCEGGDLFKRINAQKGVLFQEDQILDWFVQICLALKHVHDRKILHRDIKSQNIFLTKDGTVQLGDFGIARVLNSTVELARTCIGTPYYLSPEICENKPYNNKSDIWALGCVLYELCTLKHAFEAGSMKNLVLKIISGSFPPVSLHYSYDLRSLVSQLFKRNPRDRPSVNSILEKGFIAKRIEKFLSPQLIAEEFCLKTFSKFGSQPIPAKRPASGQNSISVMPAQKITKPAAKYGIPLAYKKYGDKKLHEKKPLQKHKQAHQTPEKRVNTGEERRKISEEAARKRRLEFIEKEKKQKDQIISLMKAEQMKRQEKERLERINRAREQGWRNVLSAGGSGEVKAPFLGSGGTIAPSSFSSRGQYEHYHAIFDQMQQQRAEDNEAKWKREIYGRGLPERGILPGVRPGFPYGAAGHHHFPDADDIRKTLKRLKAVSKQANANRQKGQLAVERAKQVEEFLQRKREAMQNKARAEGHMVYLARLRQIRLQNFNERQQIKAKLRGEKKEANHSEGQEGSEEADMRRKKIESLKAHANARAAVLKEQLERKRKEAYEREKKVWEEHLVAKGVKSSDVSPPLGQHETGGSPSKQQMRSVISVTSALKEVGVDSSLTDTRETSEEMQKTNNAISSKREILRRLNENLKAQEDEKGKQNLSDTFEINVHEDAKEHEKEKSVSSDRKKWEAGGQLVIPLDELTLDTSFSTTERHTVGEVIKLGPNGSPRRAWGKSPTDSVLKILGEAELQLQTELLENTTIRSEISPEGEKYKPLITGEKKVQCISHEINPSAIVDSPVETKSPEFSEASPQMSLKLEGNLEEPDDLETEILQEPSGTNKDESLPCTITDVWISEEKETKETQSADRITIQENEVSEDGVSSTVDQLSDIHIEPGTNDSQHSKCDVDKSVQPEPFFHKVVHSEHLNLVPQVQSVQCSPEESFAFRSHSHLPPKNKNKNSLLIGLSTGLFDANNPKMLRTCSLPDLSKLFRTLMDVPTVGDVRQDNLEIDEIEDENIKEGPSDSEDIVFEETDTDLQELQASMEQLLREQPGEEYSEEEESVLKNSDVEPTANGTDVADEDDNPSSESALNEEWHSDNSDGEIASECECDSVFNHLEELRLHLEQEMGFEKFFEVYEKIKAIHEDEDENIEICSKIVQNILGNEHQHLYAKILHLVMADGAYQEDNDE
The settings on record: at 0.1 µM.

Test [13] addresses T5, Serine/threonine-protein kinase Nek1 (Homo sapiens). The settings on record: at 1 µM.
Test [14] concerns the target T6, Serine/threonine-protein kinase Nek2 (Homo sapiens) (UniProt P51955).
T6 sequence (whole entry): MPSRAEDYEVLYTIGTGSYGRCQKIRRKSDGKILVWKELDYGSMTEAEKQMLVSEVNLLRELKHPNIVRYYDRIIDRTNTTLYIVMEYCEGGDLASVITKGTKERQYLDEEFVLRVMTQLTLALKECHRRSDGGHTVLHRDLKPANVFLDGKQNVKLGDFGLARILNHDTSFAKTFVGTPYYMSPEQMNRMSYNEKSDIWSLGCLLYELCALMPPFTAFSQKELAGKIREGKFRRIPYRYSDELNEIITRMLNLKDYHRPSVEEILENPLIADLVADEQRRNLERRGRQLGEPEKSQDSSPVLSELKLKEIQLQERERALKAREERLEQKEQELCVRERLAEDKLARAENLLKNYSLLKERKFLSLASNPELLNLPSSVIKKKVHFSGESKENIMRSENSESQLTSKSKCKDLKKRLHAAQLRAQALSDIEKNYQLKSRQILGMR
The settings on record: at 0.1 µM.

The target of test [15] is T6, Serine/threonine-protein kinase Nek2 (Homo sapiens). Conditions: at 1 µM.
Test [16] deals with Serine/threonine-protein kinase Nek6 (Homo sapiens) (UniProt Q9HC98). The settings on record: at 0.1 µM.
Chain of Serine/threonine-protein kinase Nek6 (Homo sapiens) (Q9HC98 whole entry): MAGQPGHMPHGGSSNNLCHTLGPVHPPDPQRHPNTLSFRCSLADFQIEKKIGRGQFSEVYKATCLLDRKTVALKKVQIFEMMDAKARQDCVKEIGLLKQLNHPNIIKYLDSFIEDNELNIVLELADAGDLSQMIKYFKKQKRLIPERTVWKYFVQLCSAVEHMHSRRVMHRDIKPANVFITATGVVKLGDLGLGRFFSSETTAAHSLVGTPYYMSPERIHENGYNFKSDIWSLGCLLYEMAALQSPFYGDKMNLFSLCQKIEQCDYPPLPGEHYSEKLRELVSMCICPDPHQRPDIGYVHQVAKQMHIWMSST
Test [17] has the same target. The settings on record: at 1 µM.
Test [18] deals with Serine/threonine-protein kinase Nek7 (Homo sapiens) (UniProt Q8TDX7). Conditions: at 0.1 µM.
Chain of Serine/threonine-protein kinase Nek7 (Homo sapiens) (Q8TDX7 whole entry, looked up): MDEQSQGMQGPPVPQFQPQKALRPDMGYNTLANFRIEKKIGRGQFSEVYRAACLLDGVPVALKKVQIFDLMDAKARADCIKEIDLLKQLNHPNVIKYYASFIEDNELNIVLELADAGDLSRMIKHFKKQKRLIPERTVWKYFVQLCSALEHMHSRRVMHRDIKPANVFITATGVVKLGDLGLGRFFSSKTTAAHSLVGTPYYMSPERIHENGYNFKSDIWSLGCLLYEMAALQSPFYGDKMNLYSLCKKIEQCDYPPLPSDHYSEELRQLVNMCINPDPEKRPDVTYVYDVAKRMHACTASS
Test [19] shares this target. The settings on record: at 1 µM.
The target of test [20] is T7, Serine/threonine-protein kinase Nek9 (Homo sapiens) (UniProt Q8TD19).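 Note: reported value is the mean percent inhibition of NEK9.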
T7 sequence (whole entry): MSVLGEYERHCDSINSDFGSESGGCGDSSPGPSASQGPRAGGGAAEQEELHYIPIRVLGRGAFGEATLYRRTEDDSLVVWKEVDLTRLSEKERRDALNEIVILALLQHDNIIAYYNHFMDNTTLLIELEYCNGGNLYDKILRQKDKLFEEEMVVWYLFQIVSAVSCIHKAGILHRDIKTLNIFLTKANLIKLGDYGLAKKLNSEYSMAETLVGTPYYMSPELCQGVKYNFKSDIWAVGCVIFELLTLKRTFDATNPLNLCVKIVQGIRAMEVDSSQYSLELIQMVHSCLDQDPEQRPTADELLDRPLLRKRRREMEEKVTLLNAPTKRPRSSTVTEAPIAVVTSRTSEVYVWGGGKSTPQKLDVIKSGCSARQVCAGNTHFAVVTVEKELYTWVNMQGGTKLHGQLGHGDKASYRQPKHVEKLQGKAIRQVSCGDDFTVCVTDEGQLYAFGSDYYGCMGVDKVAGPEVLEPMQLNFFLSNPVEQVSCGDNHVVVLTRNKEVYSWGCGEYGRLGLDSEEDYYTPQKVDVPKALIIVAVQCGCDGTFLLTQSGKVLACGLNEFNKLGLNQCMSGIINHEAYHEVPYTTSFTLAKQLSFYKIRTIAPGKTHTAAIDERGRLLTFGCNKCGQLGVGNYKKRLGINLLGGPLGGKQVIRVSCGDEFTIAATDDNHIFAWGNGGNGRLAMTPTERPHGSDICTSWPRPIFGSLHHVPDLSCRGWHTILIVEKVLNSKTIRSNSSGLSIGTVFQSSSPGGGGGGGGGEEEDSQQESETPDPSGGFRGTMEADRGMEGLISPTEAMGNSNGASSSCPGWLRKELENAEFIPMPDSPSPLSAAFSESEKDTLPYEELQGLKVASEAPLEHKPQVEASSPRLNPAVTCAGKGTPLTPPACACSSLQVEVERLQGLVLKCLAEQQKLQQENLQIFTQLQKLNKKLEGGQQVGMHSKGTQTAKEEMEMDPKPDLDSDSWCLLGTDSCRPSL
Conditions: at 0.1 µM.

Chain of Casein kinase II subunit alpha (Homo sapiens) (P68400 whole entry, looked up): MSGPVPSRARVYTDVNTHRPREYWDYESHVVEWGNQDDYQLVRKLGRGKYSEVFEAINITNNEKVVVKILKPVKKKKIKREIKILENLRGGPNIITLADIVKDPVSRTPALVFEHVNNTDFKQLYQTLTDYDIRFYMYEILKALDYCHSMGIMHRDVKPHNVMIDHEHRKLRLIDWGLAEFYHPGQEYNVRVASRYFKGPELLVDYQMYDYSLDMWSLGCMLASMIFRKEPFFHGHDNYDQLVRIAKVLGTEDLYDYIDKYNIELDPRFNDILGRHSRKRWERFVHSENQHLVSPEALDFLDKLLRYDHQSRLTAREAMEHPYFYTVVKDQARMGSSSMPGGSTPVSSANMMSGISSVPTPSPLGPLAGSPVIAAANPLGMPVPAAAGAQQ
Chain of Sphingosine kinase 1 (Homo sapiens) (Q9NYA1 whole entry): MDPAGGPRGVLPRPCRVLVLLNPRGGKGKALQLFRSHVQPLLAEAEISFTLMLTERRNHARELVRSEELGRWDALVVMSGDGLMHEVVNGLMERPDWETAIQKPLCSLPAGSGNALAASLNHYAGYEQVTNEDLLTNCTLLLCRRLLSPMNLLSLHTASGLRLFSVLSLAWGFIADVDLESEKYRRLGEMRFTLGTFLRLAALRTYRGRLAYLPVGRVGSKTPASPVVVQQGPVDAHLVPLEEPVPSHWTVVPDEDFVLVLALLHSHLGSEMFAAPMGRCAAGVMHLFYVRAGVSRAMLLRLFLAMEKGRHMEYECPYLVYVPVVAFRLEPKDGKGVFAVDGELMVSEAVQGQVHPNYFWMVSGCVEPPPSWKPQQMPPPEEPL

Take `c1ccc(COc2ccc(Nc3ncnc4ccc(-c5ccco5)cc34)cc2)cc1`: the inhibition in test [1] was 0.95%; in test [2] it was -2.53%; in test [3] it was 1.35%; in [4] it was 1.23%; in [5], 4.42%; in [6] it was -5.49%. The inhibition in test [7] came out at 0.49%; in [8] it was 1.07%; in test [9], 0.01%; in [10], 4.51%; in test [11], 3.49%; in [12], 0.6%. The inhibition was 1.07% in test [13]; 1.15% in test [14]; 0.92% in [15]; -0.18% in test [16]; -0.36% in [17]; -0.99% in test [18]. Further, the inhibition came out at 1.84% in test [19] and 1.17% in [20].
